Laboratory results as given in PubChem BioAssay (NCI).
Compounds without any hit were thinned out: in the full panel of roughly 79,000, 15% have a hit. Calls of active or inactive are those of the source. Cut-off read from the data, not from the text of the source: active = growth inhibition above about 70%; inactive = the rest.

Legend:
[1] = NCI Yeast Anticancer Drug Screen. Data for the rad52 strain (AID 147);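 note: 0% = growth of vehicle-treated control cultures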; details: S. cerevisiae rad52 mutant growth inhibition, hits give high values
How it was run: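 Measured: yeast growth inhibition. System: strain with a defined DNA damage repair alteration. Reference: vehicle-treated control cultures.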

[2] = NCI Yeast Anticancer Drug Screen. Data for the wt1 strain (AID 149);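 note: 0% = growth of vehicle-treated wt1 cultures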; details: S. cerevisiae wt1 strain (SPY 50644) growth inhibition, hits give high values
How it was run: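 Using yeast strain wt1, compound-induced growth inhibition was determined against vehicle-treated cultures.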

[3] = NCI Yeast Anticancer Drug Screen. Data for the rad50EPP+ strain (AID 151);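 note: 0% = growth of vehicle-treated control cultures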; details: S. cerevisiae rad50 mutant strain, hits give high values
How it was run: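 One strain with a rad50 alteration (rad50EPP+) was compound-treated, its growth then compared to that of vehicle controls.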

[4] = NCI Yeast Anticancer Drug Screen. Data for the rad50 strain (AID 155);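 note: 0% = growth of vehicle-only cultures of the same strain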; details: S. cerevisiae rad50 strain growth inhibition, hits give high values
How it was run: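 Relative growth inhibition (compound vs vehicle) was measured in yeast with a defined repair-gene alteration.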

[5] = NCI Yeast Anticancer Drug Screen. Data for the mec2-1 strain (AID 157); details: S. cerevisiae mec2-1 strain, hits give high values
How it was run: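 Test agents were screened against the mec2-1 yeast strain, with defined DNA repair or cell cycle alteration. Growth was scored as inhibition against vehicle-only controls.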

[6] = NCI Yeast Anticancer Drug Screen. Data for the rad14 strain (AID 159);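 note: 0% = growth of vehicle-treated control cultures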; details: S. cerevisiae rad14 strain growth inhibition, hits give high values
How it was run: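 Screen for anticancer potential: a yeast strain altered in DNA damage repair is grown with compound, and reduced growth is quantified against vehicle controls.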

[7] = NCI Yeast Anticancer Drug Screen. Data for the sgs1 mgt1 strain (AID 161);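 note: 0% = growth of cultures given vehicle only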; details: S. cerevisiae sgs1 mgt1 strain, hits give high values
How it was run: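 Mutant yeast exposed to compound; growth scored against vehicle-only wells.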

[8] = NCI Yeast Anticancer Drug Screen. Data for the cln2 rad14 strain (AID 165);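 note: 0% = growth equal to vehicle treated cultures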; details: S. cerevisiae cln2 rad14 strain, hits give high values
How it was run: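 Growth of compound-exposed yeast (cln2 rad14 genotype) measured and expressed as inhibition relative to vehicle.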

[9] = NCI Yeast Anticancer Drug Screen. Data for the bub3 strain (AID 167); details: S. cerevisiae bub3 mutant strain, hits give high values
How it was run: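 Screening used yeast with an engineered genetic alteration affecting cell cycle control. Compound-exposed cultures were compared with vehicle cultures, and reduced growth was taken as inhibition.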

[10] = NCI Yeast Anticancer Drug Screen. Data for the wt2 strain (AID 169);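 note: 0% = growth of vehicle-treated yeast cultures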; details: S. cerevisiae wt2 strain growth inhibition, hits give high values
How it was run: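 Genetically defined yeast strains from a DNA-repair/cell-cycle panel were used. Compound-exposed yeast growth was measured, and the inhibition was calculated relative to vehicle treatment.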

[11] = NCI Yeast Anticancer Drug Screen. Data for the mlh1 strain (AID 171);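 note: 0% = growth of vehicle-treated control cultures of the same strain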; details: S. cerevisiae mlh1 strain growth inhibition, hits give high values
How it was run: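 Here the genetically defined yeast mutant is grown with each compound, and the extent to which its growth falls below that of vehicle-exposed cells is reported.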

[12] = NCI Yeast Anticancer Drug Screen. Data for the sgs1 strain (AID 173);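 note: 0% = growth of vehicle-only control cultures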; details: S. cerevisiae sgs1 mutant, hits give high values
How it was run: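 Relative growth inhibition, referenced to vehicle, was determined in a yeast strain with a defined alteration affecting DNA damage repair or cell cycle control after compound exposure.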

[13] = NCI Yeast Anticancer Drug Screen. Data for the mlh1 rad18 strain (AID 175); details: S. cerevisiae mlh1 rad18 strain growth inhibition, hits give high values
How it was run: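 In this whole-cell yeast screen, a strain with altered DNA damage repair is challenged with compound, and its growth is measured against matched vehicle-treated controls.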

[14] = NCI Yeast Anticancer Drug Screen. Data for the rad18 strain (AID 177); details: S. cerevisiae rad18 mutant growth inhibition, hits give high values
How it was run: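 Screen uses a yeast strain with a defined lesion in DNA damage repair; compound effect is read as loss of growth compared to untreated vehicle cultures.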

[15] = at 5.0 µM (retest, dose inferred, filed as 0.5)
[16] = at 50.0 µM (retest, dose inferred, filed as 5.0)

Measured: growth inhibition

CCCCCCCCCCCC1=C(O)C(=O)C=C(O)C1=O
active: [1]; at 33.0 µM 88% | [1]; at 100.0 µM 94% | [2]; at 33.0 µM 94% | [2]; at 100.0 µM 91% | [3]; at 33.0 µM 79% | [3]; at 100.0 µM 84% | [4]; at 33.0 µM 94% | [4]; [16] 79% | [4]; at 100.0 µM 93% | [5]; at 33.0 µM 94% | [5]; [16] 90% | [5]; at 100.0 µM 95% | [6]; at 11.0 µM 80% | [6]; at 33.0 µM 96% | [6]; at 100.0 µM 80% | [7]; [16] 85% | [8]; [16] 88% | [9]; [15] 81% | [9]; at 33.0 µM 96% | [9]; [16] 89% | [9]; at 100.0 µM 95% | [10]; at 11.0 µM 79% | [10]; at 33.0 µM 96% | [10]; at 100.0 µM 81% | [11]; at 33.0 µM 93% | [11]; at 100.0 µM 91% | [12]; at 33.0 µM 95% | [12]; at 100.0 µM 89% | [13]; [16] 90% | [13]; at 50.0 µM 72.3% | [14]; at 33.0 µM 95% | [14]; at 100.0 µM 92%
inactive: [1]; at 1.2 µM -7% | [1]; at 3.7 µM -2% | [1]; at 11.0 µM 68% | [2]; at 1.2 µM -4% | [2]; at 3.7 µM -7% | [2]; at 11.0 µM 64% | [3]; at 1.2 µM -5% | [3]; at 3.7 µM -14% | [3]; at 11.0 µM 31% | [4]; at 1.2 µM -15% | [4]; at 3.7 µM -15% | [4]; [15] 32% | [4]; at 11.0 µM 36% | [4]; at 50.0 µM 46.5% | [5]; at 1.2 µM -7% | [5]; at 3.7 µM -4% | [5]; [15] 9% | [5]; at 11.0 µM 63% | [5]; at 50.0 µM 37.9% | [6]; at 1.2 µM 2% | [6]; at 3.7 µM 0% | [7]; [15] 30% | [7]; at 50.0 µM 46.9% | [8]; [15] -11% | [8]; at 50.0 µM 35.9% | [9]; at 1.2 µM -10% | [9]; at 3.7 µM -4% | [9]; at 11.0 µM 54% | [9]; at 50.0 µM 57% | [10]; at 1.2 µM 3% | [10]; at 3.7 µM 8% | [11]; at 1.2 µM -12% | [11]; at 3.7 µM -9% | [11]; at 11.0 µM 37% | [12]; at 1.2 µM -19% | [12]; at 3.7 µM -11% | [12]; at 11.0 µM 46% | [13]; [15] 41% | [14]; at 1.2 µM -9% | [14]; at 3.7 µM -6% | [14]; at 11.0 µM 64%
